Assay results: PubChem BioAssay (Tox21)
Inconclusive results are not listed. Activity calls are given as the source filed them. The call rests on the fitted dose curve; in most records, active means well fitted cell-killing curve with a large enough effect in the repeat runs; inconclusive means weak or mixed curves, or effect the other way; inactive means flat fitted curve, though single readings scatter.

assay: qHTS RealTime-Glo MT Cell Viability Assay in HEK293 cells - 32 hour (AID 1224868); details: RealTime-Glo luminescence; series mostly up to 76.8 µM; activity change, negative = cytotoxic: at the top concentration; further: nearly all actives have a fitted effect of over 50% in size; on activity change, negative = cytotoxic: top concentration of the series differs between compounds
From the text: National Center for Advancing Translational Sciences [NCATS]
NIH Chemical Genomics Center [NCGC]
U.S. Environmental Protection Agency [EPA]
National Institutes of Environmental Health Sciences [NIEHS]
National Toxicology Program [NTP]
U.S. Food and Drug Administration [FDA]
Measure of cell viability is critical in the cell-base assay. Analysis of cell viability is necessary for the characterization of cell responses to cytotoxic drugs and environmental stress. A RealTime-Glo MT Cell Viability Assay to monitor cell viability in real time of continues cell culture during 40 hours of compound treatment was used to screen Tox21 10K library compounds in Hek293 cells. The RealTime-Glo MT Cell Viability Assay is a nonlytic, homogeneous, bioluminescent method to measure cell viability in real time using a simple, plate-based method. The assay involves adding NanoLuc luciferase and a cell-permeant prosubstrate to cells in culture. Viable cells reduce the proprietary prosubstrate to generate a substrate for NanoLuc luciferase. This substrate diffuses from cells into the surrounding culture medium, where it is rapidly used by the NanoLuc Enzyme to produce a luminescent signal. The signal correlates with the number of viable cells, making the assay well suited for cytotoxicity studies.
Tox21 Assay Protocol Summary:
The mixture of Hek293 cell suspension and reagents were dispensed at 600cells/6 ul/well in 1536-well tissue culture treated black solid bottom plates using a Multidrop dispenser. After the assay plates were incubated at a 37 C/5% CO2 incubator for 5 hours, 23 nL of compounds dissolved in DMSO, positive and negative controls was transferred to the assay plate by a pintool work station. The plates were incubated at 37 C for 40 hours. The luminescence intensity were measured at 0h, 8h, 16h, 24h, 32h and 40h time points using ViewLux plate reader during compound treatment.
On the % scale 0 is the no-effect control and ±100 the full control effect; potency means the concentration at half of the fitted maximal effect.

Structure (SMILES)	activity change, negative = cytotoxic	Potency
CCCCC[Si](OCC)(OCC)OCC	-16% (inactive)	
O=C(O)c1ccc(OCCN2CCCCC2)cc1	7.54% [at 35.3 µM] (inactive)	
Nc1cc(Cl)cc(S(=O)(=O)O)c1O	-8.66% (inactive)	
COc1cc2c(Nc3ccc(Br)cc3F)ncnc2cc1OCC1CCN(C)CC1	7.85% [at 35.3 µM] (inactive)	
COc1ccc(N=Nc2cc(C)c(N=Nc3ccc(S(=O)(=O)O)cc3)cc2OC)cc1	-3.71% (inactive)	
CCCCCN(CCCOC)C(=O)C(CCC(=O)O)NC(=O)c1ccc(Cl)c(Cl)c1 (stereo not given)	1.77% [at 35.3 µM] (inactive)	
CCCCC(CC)CNC(=O)CC(C)OC(=O)CCC(=O)O (stereo not given)	3.03% [at 35.3 µM] (inactive)	
COc1cccc2sc(N)nc12	-11.8% (inactive)	
O=CN1CCOCC1	8.52% (inactive)	
NS(=O)(=O)c1ccc(Cl)c(S(N)(=O)=O)c1	12.4% [at 35.3 µM] (inactive)	
COc1ccc(/C=N/NC(=O)c2ccncc2)cc1OC	-3.83% [at 35.3 µM] (inactive)	
CC(C)SCc1ccco1	3.86% [at 35.3 µM] (inactive)	
CCC(O)C(C)(C)C (stereo not given)	1.89% (inactive)	
NC(=O)C1(N2CCCCC2)CCN(CCCC(=O)c2ccc(F)cc2)CC1	-23% [at 35.3 µM] (inactive)	
F[Si-2](F)(F)(F)(F)F	-0.204% (inactive)	
C=C(C)C(=O)OC1CC(C)CC(C)(C)C1 (stereo not given)	-0.0308% (inactive)	
CCCCCCCCC(=O)OCC	10.2% (inactive)	
CCCCCCCC/C=C\CCCCCCCC(=O)OC[C@@H](O)[C@H]1OC[C@H](O)[C@H]1O	6.59% (inactive)	
O=c1[nH]c(=O)c2[nH]c(=O)[nH]c2[nH]1	9.11% [at 6.97 µM] (inactive)	
CN=C(NC#N)NCCSCc1csc(N=C(N)N)n1	-1.73% [at 35.3 µM] (inactive)	

Structure (SMILES)	activity change, negative = cytotoxic	Potency
Cc1ccc(C(=O)C(=O)O)cc1C	0.968% [at 35.3 µM] (inactive)	
CC(=O)OCCCc1ccccc1	2.74% (inactive)	
CCC1COC(=O)O1 (stereo not given)	1.32% (inactive)	
CCOC(=O)CC#N	0.0122% (inactive)	
CNC(=O)C(c1ccccc1)c1ccccc1	2.28% (inactive)	
CC(=O)c1ccc(OCC(=O)N2CCCCC2)cc1	1.43% [at 35.3 µM] (inactive)	
C1=C\CC/C=C\CC/1	17.7% (inactive)	
CC(C)COC(=O)COc1ccc(Cl)cc1Cl	9.35% (inactive)	
BrC/C=C/CBr	-0.679% [at 15.8 µM] (inactive)	
Cc1nc2n(c(=O)c1CCN1CCC(C(=O)c3ccc(F)cc3)CC1)CCS2		5.35 µM (active)
COc1cc2c3cc1Oc1cc(ccc1O)C[C@@H]1c4c(cc(OC)c(O)c4Oc4ccc(cc4)C[C@@H]3N(C)CC2)CC[N+]1(C)C	0.708% [at 35.3 µM] (inactive)	
CN(C)CCCNCCC#N	7.99% (inactive)	
CC(C)(c1ccc(Oc2ccc3c(c2)C(=O)OC3=O)cc1)c1ccc(Oc2ccc3c(c2)C(=O)OC3=O)cc1	19% (inactive)	
CC(=O)Nc1ccc(C)cc1	-9.75% (inactive)	
CC(C)C(=O)Nc1cccc(C(F)(F)F)c1	-11.8% [at 35.3 µM] (inactive)	
CC(C)(C)NCCO	9.11% (inactive)	
CCCCCCCCOC(C)=O	10.4% (inactive)	
O=P(O)(O)OCC(O)CO (stereo not given)	0.356% [at 35.3 µM] (inactive)	
CCCCC/C=C/CC(=O)OC	-0.98% (inactive)	
CCCO	1.36% (inactive)	
